Bioassay records deposited in PubChem BioAssay by Sanford-Burnham Center for Chemical Genomics.
A selection: hits, their analogues and other compounds. The true share with any hit is near 3.2%.
aDG glyco act – increases alpha dystroglycan glycosylation; Pro5-aDG cells, alpha-DG glycosylation AlphaScreen (IIH6); 0% Pro5, 100% B10-LARGE cell signal; activation, % at 10 µM; hit rate 0.22% among 360,000; AID 624168;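 active means activation of at least 8% versus controls, or a plate z-score of at least 8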;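 further: Pro5 are CHO cells carrying HIG-tagged alpha-DG that lacks glycosylation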
CRFBP-R2 block – antagonists of CRF-binding protein/CRF-R2 receptor complex; HEK293 CRF-R2/CRF-BP, CRF-induced calcium fluorescence; hit rate 0.59% among 350,000; inhibition, % at 11.8 µM;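 active means inhibition of the ligand-induced calcium signal above about 50% at the single tested concentration, limit read from the data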
CRFR2-BP ag – CRF-BP/CRF-R2 complex agonism | HEK293 CRF-R2/CRF-BP, calcium dye fluorescence (FLIPR); percent of saturating CRF peptide response | activation, % at 13.2 µM | hit rate 0.46% among 350,000 | AID 588473;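 active means activation of at least 50%, plus an integration ratio under a set limit after plate pattern correction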;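 further: plate controls were neutral control wells without compound for no effect and CRF at EC100 for full effect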
PfGluPho inh – PfG6PD (Plasmodium falciparum) enzyme inhibition; PfGluPho enzyme, NADPH resazurin-diaphorase fluorescence; inhibition, % at 20 µM; hit rate 0.78% among 350,000; AID 504690;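 active means inhibition reaching at least a set limit at 20 µM in the primary screen, cut at about 59% in these data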;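 further: 0% = DMSO wells with substrate and 100% = DMSO wells lacking glucose-6-phosphate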
Cardio protect – modulators protecting cardiomyocytes from myocardial damage | protection from H2O2 cell death, % at 20 µM | H9c2 cardiomyocytes, H2O2 injury protection, ATPLite, 2 h | AID 588492 | hit rate 0.63% among 360,000;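 active means compounds giving at least 50% protection of heart cells from peroxide-induced death in the single-dose screen, raw or plate-pattern-corrected value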;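 further: 0% = DMSO wells with peroxide and 100% = DMSO wells without peroxide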
FAS-TE inh – blocks the thioesterase domain of human fatty acid synthase; hit rate 0.67% among 360,000; inhibition, % at 15 µM; recombinant FAS-TE, OMFH fluorogenic substrate, fluorescence endpoint; P49327;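 active means compounds whose normalised, plate-corrected inhibition of enzyme fluorescence in the single-dose primary screen is 50% or more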;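 further: 0% = DMSO with enzyme and 100% = substrate without enzyme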
Numbers without * were called inactive; · = no result given.

SMILES	aDG glyco act	CRFBP-R2 block	CRFR2-BP ag	PfGluPho inh	Cardio protect	FAS-TE inh
COCCn1c(SCC(=O)N2CCCC2)nc2c(c1=O)SCC2	0	-7	0	1	8	-11
Cc1ccc2c(c1)N(C(=O)CCC(=O)N1CCN(c3ccccn3)CC1)CCO2	0	-31	55*	-13	14	-3
CCOC(=O)c1c(C)[nH]c(C)c1C(=O)COC(=O)/C=C/c1ccc(OC)cc1	0	22	-1	24	10	7
CC(=O)Nc1ccc(N=Nc2ccccc2)cc1[N+](=O)[O-]	0	4	2	-1	2	8
O=C(OCc1nnc(-c2ccccc2)o1)c1ccc([N+](=O)[O-])s1	0	17	2	16	52*	7
COc1ccc(/C=C2/CCC(CN3CCOCC3)C2=O)cc1 (stereo unspecified)	0	57*	12	76*	-20	-1
C=C(C)C(=O)Oc1ccc(N2C(=O)[C@@H]3C4C=CC(C4)[C@@H]3C2=O)cc1	0	61*	-1	6	-3	-12
COc1ccc(C2N(Cc3ccccc3)CC(=O)N2/N=C(\C)c2ccccc2)cc1 (stereo unspecified)	0	81*	1	6	-8	30
COc1cc(CN2CC(=O)N(c3cc(Cl)ccc3C)C2=S)cc(OC)c1OC	0	6	1	14	-3	8
O=C1NC(c2ccc(Cl)c([N+](=O)[O-])c2)Nc2ccccc21 (stereo unspecified)	2	-15	3	13	55*	10
CC(C)OCCCNC(=O)c1cccc2c1C(=O)c1ccc(Cl)cc1S2(=O)=O	0	-3	-1	-2	8	19
CCCCOc1ccccc1C1C(C(=O)OC)=CN(CC)C=C1C(=O)OC	0	59*	0	1	10	13
N=C(CC1CC(=O)NC(=O)C1)C1=C(O)CCCC1=O	0	-29	3	-8	2	-14
COc1ccc(NC(=O)c2ccc(-n3cccn3)c([N+](=O)[O-])c2)cc1	0	14	0	35	-1	6
CC(OC(=O)Cc1n[nH]c(=O)c2ccccc12)C(=O)Nc1ccccc1[N+](=O)[O-] (stereo unspecified)	1	-5	0	6	72*	-4
COc1ccc(CCNC(=O)C(=O)NCC2CCCN2S(=O)(=O)c2ccccc2)cc1OC (stereo unspecified)	-1	19	0	15	74*	-6
O=C(Cc1ccc([N+](=O)[O-])cc1)N/N=C/c1ccc([N+](=O)[O-])o1	10*	4	1	17	6	2
CS(=O)(=O)c1ccc(Cl)c(C(=O)NCC2CCCCC2)c1	0	2	-1	4	-2	-5
CC(C)(C)c1ccc(CC(=O)N2CCC2(C)C(=O)NCCC#N)cc1 (stereo unspecified)	0	·	·	·	6	-6
CCCCC[n+]1ccn(C2=C([O-])c3ccccc3C(=O)/C2=N\S(=O)(=O)c2ccccc2)c1	4	-11	-1	2	-16	0
CCOC(=O)c1c(-c2ccncc2)csc1N	0	7	1	16	-1	-5
COc1ccc(/C=N/NC(=O)c2ccccc2NC(=O)c2ccco2)c(OC)c1	0	111*	-3	-4	4	12
CCOC(=O)N1CCC(NC(=O)c2cc3c(-c4ccccc4F)nn(C)c3s2)CC1	0	4	0	7	50*	10
Cc1c(C(=O)NCc2ccccc2)sc(=O)n1Cc1ccccc1F	0	·	·	·	-4	0
O=C(CN(C(=O)Cn1nnc(-c2cccs2)n1)c1cnc2ccccc2c1)NCC1CCCO1 (stereo unspecified)	0	8	-4	-3	83*	-11
SMILES	aDG glyco act	CRFBP-R2 block	CRFR2-BP ag	PfGluPho inh	Cardio protect	FAS-TE inh
CSc1nc2ccc(S(=O)(=O)Nc3c(C)n(C)n(-c4ccccc4)c3=O)cc2s1	0	-15	-4	-9	106*	-7
O=c1[nH]c(CSc2nnc(-c3cccnc3)n2C2CCCCC2)nc2ccccc12	0	0	0	-4	89*	-2
COC(=O)C(NC(=O)c1ccc(F)cc1)(Nc1ncc(S(=O)(=O)c2ccc([N+](=O)[O-])cc2)s1)C(F)(F)F (stereo unspecified)	0	58*	-5	3	-13	35
CCOCCCN(CC(=O)NC1CCCC1)C(=O)C(=O)Nc1ccc2c(c1)OCCO2	0	97*	0	6	-3	-8
COc1ccccc1N1CCN(Cc2ccco2)CC1	0	14	0	10	-5	-7
CC(C)(C)OC(=O)NCc1ccc(NC(=O)c2nc[nH]c2C(=O)NCCN(CCNC(=O)c2[nH]cnc2C(=O)Nc2ccc(CNC(=O)OC(C)(C)C)cc2)CCNC(=O)c2[nH]cnc2C(=O)Nc2ccc(CNC(=O)OC(C)(C)C)cc2)cc1	0	-3	1	-5	0	46
COc1cc(-c2nnc(SCC(=O)c3ccc(C)cc3)o2)cc(OC)c1OC	0	4	0	-2	14	22
CCOC(=O)/C(=N/Nc1ccccc1OC)N1CCCc2ccccc21	0	-3	0	23	-8	32
COc1cc(/C=C2\SC(=S)N(NS(=O)(=O)c3ccc(C)cc3)C2=O)cc(OC)c1OC	0	55*	1	-18	-1	13
CCOC(=O)N1CCC(NC(=O)C2CCN(S(=O)(=O)N3CCC(C)CC3)CC2)CC1	0	6	1	6	-3	-9
Cc1cn2c(N)c(C=C3C=C(Cl)C(=O)C(Cl)=C3)c(=O)nc2s1	0	-131	117*	-4	-2	-11
CCOC(=O)c1ccc(CNC(=O)Cn2nnc(-c3ccccc3F)n2)o1	0	9	-1	-1	-3	-3
O=c1oc2ccccc2cc1-c1nnc(-c2cccc(Br)c2)o1	0	22	0	-5	4	5
O=C(Nc1nnc(C2CCCCC2)s1)c1ccc(Br)s1	1	-59	-1	49	-2	-2
CS(=O)(=O)Nc1ccccc1C(=O)NCc1ccccc1Cl	0	61*	2	-5	0	-5
O=C(Nc1oc2ccccc2c(=O)c1-c1ccc(Cl)cc1)c1ccco1	0	5	-4	-1	5	-3
O=C(c1nc2n(n1)C(c1ccc(Cl)cc1)C=C(c1ccccc1)N2)N1CCOCC1 (stereo unspecified)	0	-7	97*	6	25	3
COc1ccc(CNS(=O)(=O)NCc2ccc(C)cc2)cc1	0	-10	-1	13	0	-10
O=C(CSc1nc2ccsc2c(=O)n1Cc1ccc(C(=O)O)cc1)NCC1CCCO1 (stereo unspecified)	0	2	-2	-13	-1	-4
Cc1csc(NC(=O)c2cncc(Br)c2)n1	0	-19	0	19	-8	-6
